What all share (assay): DAPPL (digital affinity profiling via proximity ligation, sequencing); 10 mM Tris-HCl pH 7.5, 50 mM NaCl, 1 mM DTT, 4% glycerol, room temperature, 30 min; GST-TFs on glutathione beads, 16-mer random dsDNA library, 0.1% formaldehyde crosslink after washing; high values mean tight binding
Holding throughout (conditions): protein: recombinant; tags: N-terminal GST; dsDNA, one strand shown

For one test, the target named is T1, FLI1 (Homo sapiens, UniProt Q01543 1-452).
T1 sequence: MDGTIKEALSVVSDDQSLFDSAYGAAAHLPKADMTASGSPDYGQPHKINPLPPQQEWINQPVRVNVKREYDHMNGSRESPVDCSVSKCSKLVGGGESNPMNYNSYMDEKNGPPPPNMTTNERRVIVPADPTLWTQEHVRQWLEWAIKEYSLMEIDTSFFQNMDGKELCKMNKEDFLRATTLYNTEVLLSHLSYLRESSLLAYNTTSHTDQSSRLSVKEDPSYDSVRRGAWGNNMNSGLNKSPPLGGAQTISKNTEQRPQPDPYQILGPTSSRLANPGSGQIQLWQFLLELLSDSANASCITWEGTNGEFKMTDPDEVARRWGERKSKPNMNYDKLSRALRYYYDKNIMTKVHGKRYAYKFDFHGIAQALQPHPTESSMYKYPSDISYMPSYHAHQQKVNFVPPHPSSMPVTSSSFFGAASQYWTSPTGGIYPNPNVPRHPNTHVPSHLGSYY
Summed up:
(§1)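 Beads coated with glutathione captured GST-fused human transcription factors that had been expressed in yeast, and the factors were then given DNA barcodes and pooled with a tag-only sample. The pools were incubated with 200 nmole of a random double-stranded 16-mer DNA library in Tris/NaCl/DTT/glycerol buffer for 30 min at room temperature, washed, crosslinked with 0.1% formaldehyde and proximity-ligated with BsaI/T4 ligase at 37 °C for 1 h. PCR amplification and Illumina NextSeq500 sequencing came last. Binding signal is each hexamer's read frequency for a factor divided by its frequency for the tag-only sample.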

The target of the next test is T2, ELK1 (Homo sapiens, UniProt P19419 1-428).
T2 sequence: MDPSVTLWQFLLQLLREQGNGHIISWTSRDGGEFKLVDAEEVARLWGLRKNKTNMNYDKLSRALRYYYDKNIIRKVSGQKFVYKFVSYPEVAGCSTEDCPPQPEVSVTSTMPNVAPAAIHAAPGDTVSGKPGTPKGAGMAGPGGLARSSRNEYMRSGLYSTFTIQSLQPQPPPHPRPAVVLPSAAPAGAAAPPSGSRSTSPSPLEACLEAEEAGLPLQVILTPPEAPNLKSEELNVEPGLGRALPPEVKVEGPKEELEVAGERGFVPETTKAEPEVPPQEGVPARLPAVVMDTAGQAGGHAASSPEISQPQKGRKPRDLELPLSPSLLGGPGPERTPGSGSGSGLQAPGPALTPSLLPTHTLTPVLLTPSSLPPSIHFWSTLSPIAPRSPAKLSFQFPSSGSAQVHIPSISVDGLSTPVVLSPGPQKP
Summed up: as §1

A further test addresses T3, GABPA (Homo sapiens, UniProt Q06546 1-454).
T3 sequence: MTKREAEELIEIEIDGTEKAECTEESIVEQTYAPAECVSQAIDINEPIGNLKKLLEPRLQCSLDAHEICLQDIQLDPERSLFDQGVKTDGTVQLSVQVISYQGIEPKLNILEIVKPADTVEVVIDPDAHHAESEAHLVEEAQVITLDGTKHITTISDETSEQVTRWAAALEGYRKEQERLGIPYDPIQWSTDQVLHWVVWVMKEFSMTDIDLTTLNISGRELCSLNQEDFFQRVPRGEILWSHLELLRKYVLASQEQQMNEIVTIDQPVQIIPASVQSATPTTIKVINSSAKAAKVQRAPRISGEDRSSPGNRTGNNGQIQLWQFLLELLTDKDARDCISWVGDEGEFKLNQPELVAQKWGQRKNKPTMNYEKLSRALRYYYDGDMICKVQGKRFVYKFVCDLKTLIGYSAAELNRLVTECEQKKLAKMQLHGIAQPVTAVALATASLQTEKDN
Summed up:
as §1

A further test addresses T4, ERG (Homo sapiens, UniProt P11308 1-479).
T4 sequence: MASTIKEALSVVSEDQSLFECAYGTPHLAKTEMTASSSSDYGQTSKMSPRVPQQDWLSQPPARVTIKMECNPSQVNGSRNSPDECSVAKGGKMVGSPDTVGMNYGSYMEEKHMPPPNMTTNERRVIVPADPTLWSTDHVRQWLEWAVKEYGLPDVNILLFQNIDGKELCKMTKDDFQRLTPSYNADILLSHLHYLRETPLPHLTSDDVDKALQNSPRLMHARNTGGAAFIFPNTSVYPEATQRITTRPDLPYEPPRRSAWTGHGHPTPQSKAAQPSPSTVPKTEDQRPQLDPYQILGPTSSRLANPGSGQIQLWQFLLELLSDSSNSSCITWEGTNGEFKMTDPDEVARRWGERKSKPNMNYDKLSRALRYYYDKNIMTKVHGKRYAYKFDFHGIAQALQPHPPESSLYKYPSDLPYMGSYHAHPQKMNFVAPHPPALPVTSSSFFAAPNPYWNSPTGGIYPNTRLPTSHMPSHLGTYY
Summed up:
as §1

The next test concerns the target ELF1 (Homo sapiens, UniProt P32519 1-619). Summed up:
as §1

For a further test, the target named is T5, EHF (Homo sapiens, UniProt Q9NZC4 1-300).
T5 sequence: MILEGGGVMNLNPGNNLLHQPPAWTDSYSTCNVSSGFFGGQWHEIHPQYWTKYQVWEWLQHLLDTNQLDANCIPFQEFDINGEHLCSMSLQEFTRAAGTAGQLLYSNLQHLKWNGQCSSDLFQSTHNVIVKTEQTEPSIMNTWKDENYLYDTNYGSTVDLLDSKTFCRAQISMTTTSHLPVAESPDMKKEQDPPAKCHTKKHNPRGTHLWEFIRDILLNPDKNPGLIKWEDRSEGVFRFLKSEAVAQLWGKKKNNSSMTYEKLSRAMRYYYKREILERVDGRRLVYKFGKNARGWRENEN
Summed up: as §1

The target in a further test is SPI1 (Homo sapiens, UniProt P17947 1-270). Summed up: as §1
The target in a further test is SPIB (Homo sapiens, UniProt Q01892 1-262). Summed up:
as §1

The target in another test is T6, ELK3 (Homo sapiens, UniProt P41970 1-407).
T6 sequence: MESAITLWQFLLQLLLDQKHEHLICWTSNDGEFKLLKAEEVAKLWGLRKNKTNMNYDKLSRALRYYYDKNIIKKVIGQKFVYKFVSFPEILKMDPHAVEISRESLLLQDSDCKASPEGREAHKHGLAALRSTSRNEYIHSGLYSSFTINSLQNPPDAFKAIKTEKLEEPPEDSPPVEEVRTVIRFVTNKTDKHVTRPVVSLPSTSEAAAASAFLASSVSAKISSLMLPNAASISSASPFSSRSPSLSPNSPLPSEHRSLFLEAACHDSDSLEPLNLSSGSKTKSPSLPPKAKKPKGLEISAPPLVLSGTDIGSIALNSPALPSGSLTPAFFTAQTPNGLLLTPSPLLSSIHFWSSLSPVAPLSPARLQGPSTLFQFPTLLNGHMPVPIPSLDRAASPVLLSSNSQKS
Summed up: as §1

The target in a further test is T7, FEV (Homo sapiens, UniProt Q99581 1-238).
T7 sequence: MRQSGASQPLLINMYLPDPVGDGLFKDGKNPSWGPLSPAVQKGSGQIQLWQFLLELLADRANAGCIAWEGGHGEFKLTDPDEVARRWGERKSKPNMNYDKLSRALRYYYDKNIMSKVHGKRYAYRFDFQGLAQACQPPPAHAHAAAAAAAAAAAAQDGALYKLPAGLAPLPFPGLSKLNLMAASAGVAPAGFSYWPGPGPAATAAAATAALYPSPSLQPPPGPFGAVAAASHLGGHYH
Summed up: as §1

Another test concerns the target ETV5 (Homo sapiens, UniProt P41161 1-510). Summed up: as §1
Another test concerns the target T8, SPIC (Homo sapiens, UniProt Q8N5J4 1-248).
T8 sequence: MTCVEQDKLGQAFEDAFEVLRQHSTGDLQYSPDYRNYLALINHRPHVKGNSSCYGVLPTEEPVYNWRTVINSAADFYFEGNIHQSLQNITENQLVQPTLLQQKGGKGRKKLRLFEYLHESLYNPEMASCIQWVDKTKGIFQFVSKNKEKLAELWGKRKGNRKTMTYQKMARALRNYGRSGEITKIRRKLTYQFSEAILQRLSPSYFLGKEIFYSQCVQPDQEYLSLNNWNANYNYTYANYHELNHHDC
Summed up: as §1

Another test addresses ELF4 (Homo sapiens, UniProt Q99607 1-663). Summed up:
as §1

In a further test the target is ETV1 (Homo sapiens, UniProt P50549 1-477). Summed up: as §1
The target of another test is T9, ERF (Homo sapiens, UniProt P50548 1-548).
T9 sequence: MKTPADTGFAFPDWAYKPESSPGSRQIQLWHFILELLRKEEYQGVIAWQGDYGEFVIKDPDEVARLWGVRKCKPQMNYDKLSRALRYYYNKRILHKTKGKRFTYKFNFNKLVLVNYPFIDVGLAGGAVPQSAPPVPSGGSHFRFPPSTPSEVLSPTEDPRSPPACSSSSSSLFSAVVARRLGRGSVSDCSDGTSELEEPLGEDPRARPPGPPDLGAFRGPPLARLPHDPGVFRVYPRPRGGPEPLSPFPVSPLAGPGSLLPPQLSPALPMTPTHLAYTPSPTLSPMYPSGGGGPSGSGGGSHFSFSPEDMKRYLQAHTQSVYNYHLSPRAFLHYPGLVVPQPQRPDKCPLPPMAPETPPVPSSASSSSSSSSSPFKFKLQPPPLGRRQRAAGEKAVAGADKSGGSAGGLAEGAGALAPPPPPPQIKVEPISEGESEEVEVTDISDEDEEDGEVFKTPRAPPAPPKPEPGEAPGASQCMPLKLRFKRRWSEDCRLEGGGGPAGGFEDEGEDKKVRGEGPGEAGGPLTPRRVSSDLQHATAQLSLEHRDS
Summed up:
as §1

The target of a further test is T10, ETV3L (Homo sapiens, UniProt Q6ZN32 1-361).
T10 sequence: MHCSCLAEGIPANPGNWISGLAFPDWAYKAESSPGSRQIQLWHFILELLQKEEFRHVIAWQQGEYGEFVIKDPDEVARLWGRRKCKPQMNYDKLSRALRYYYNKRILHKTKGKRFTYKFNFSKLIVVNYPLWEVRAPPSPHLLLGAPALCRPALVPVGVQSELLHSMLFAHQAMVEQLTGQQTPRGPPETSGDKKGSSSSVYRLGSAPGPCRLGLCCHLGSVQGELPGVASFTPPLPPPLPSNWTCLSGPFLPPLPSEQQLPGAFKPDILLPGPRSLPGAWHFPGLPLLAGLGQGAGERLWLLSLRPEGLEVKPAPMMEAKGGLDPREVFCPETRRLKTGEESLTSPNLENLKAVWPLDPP
Summed up:
as §1

The target in another test is T11, ETS2 (Homo sapiens, UniProt P15036 1-469).
T11 sequence: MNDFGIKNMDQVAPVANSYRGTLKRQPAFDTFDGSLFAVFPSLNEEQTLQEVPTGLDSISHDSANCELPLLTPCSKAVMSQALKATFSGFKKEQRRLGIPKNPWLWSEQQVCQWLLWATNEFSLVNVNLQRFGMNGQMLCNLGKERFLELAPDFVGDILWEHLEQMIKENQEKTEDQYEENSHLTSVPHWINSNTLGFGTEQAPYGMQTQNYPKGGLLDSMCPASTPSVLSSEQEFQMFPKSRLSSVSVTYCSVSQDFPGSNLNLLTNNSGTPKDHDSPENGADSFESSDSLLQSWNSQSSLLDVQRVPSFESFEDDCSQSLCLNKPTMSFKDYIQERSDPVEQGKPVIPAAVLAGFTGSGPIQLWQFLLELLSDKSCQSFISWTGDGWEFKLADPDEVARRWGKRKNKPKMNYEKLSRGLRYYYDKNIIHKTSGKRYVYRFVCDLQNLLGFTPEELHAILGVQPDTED
Summed up:
as §1

The next test has as its target T12, ELF5 (Homo sapiens, UniProt Q9UKW6-2 1-255).
T12 sequence: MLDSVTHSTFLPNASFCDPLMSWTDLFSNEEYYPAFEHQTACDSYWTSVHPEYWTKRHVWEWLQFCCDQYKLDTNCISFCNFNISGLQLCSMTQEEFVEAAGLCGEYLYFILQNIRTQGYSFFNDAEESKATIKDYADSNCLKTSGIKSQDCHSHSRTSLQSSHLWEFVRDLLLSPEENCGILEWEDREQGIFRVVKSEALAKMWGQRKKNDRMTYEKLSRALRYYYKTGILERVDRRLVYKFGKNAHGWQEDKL
Summed up: as §1

Another test concerns the target T13, ETV3 (Homo sapiens, UniProt P41162-2 1-143).
T13 sequence: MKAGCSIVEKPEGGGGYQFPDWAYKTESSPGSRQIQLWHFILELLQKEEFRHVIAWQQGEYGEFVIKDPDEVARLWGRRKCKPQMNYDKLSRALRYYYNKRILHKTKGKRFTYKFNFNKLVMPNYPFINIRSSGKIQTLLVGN
Summed up:
as §1

The next test deals with ETV6 (Homo sapiens, UniProt P41212 1-452). Summed up: as §1
Chain of ETV6 (P41212 whole entry): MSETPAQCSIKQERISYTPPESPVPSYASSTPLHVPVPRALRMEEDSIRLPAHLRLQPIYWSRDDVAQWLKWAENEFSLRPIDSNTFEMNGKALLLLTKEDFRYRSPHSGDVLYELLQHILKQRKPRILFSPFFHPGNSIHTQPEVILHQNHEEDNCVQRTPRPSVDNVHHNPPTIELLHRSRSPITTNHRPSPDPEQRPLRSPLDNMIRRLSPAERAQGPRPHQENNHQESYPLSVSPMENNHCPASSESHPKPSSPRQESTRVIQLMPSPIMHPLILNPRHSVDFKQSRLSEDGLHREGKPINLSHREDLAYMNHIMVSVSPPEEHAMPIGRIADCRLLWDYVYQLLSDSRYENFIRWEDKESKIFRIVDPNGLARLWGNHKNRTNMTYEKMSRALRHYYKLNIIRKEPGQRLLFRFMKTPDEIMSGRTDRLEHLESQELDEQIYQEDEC

Chain of ELF4 (Q99607 whole entry): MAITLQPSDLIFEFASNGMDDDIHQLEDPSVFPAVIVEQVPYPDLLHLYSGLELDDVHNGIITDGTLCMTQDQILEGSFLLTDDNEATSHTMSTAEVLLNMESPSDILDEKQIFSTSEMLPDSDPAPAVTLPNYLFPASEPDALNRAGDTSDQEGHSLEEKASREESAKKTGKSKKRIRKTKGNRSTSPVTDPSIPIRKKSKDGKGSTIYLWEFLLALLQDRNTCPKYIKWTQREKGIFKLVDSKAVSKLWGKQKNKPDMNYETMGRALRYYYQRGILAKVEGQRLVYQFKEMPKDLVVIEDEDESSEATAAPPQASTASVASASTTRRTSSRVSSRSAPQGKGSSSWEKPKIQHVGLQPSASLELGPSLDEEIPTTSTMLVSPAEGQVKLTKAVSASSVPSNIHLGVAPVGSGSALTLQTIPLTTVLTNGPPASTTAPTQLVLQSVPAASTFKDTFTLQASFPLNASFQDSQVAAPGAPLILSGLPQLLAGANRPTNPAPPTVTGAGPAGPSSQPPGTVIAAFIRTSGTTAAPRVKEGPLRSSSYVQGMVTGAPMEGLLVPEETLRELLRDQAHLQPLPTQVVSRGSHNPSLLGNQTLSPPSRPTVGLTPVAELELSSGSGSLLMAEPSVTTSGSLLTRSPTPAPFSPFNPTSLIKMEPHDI
Chain of SPIB (Q01892 whole entry): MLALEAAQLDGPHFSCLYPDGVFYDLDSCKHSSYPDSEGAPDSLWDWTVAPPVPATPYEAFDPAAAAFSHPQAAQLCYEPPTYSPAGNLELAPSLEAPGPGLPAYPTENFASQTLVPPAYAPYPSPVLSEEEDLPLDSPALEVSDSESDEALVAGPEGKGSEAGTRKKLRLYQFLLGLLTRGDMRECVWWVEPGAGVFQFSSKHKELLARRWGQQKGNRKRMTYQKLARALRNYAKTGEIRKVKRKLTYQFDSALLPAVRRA
Chain of ETV1 (P50549 whole entry): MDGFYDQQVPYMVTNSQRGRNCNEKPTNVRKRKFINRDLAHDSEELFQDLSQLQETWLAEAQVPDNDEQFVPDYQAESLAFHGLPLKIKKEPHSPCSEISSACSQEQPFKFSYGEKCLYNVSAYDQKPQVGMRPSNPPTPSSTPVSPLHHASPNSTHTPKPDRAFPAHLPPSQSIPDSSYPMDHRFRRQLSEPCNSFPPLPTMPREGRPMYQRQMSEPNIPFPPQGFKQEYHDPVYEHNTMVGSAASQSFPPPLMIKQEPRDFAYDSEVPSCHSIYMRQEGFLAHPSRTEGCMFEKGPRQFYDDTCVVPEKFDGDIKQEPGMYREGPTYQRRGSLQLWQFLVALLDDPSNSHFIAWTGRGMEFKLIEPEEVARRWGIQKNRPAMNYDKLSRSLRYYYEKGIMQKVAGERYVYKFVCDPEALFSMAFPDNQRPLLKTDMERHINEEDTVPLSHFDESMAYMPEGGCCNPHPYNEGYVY
Chain of ETV5 (P41161 whole entry): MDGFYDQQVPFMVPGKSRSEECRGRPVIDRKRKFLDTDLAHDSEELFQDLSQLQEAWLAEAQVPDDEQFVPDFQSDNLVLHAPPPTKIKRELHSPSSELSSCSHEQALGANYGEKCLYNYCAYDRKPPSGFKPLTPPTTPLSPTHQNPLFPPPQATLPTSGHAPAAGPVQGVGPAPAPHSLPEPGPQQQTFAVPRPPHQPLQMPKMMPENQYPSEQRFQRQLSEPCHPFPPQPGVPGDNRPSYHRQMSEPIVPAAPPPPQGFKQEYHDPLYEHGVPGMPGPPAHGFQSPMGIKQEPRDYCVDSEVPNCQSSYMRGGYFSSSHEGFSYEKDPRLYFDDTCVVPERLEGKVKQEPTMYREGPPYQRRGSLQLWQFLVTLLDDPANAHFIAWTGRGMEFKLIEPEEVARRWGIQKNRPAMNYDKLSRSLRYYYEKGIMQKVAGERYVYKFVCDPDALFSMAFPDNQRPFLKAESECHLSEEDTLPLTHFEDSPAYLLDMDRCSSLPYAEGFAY
Chain of ELF1 (P32519 whole entry): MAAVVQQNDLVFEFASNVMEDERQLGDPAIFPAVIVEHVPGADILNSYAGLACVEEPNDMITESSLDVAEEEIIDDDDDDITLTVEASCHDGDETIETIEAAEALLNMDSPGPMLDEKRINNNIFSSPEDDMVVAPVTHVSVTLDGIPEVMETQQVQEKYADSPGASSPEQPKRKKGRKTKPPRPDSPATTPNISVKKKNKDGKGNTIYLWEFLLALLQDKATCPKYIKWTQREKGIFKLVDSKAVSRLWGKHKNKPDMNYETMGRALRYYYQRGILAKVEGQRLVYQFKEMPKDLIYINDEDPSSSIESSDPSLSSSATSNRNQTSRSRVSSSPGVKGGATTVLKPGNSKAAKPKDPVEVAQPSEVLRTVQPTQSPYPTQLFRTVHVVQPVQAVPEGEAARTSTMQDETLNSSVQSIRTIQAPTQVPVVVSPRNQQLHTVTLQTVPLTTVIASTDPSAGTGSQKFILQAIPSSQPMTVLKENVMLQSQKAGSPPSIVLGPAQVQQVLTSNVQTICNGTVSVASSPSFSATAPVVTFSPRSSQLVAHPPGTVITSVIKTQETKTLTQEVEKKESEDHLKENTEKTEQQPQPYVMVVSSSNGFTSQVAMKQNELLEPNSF

Take CTGCGG: the binding signal with FLI1 is 1.23 fold enrichment (6-mer frequency, TF over GST control); with ELK1, 1.26 fold enrichment (6-mer frequency, TF over GST control); with GABPA it was 1.05 fold enrichment (6-mer frequency, TF over GST control); with ERG, 1.1 fold enrichment (6-mer frequency, TF over GST control); with ELF1, 1.18 fold enrichment (6-mer frequency, TF over GST control); with EHF it was 1.3 fold enrichment (6-mer frequency, TF over GST control). Besides, the binding signal was 1.03 fold enrichment (6-mer frequency, TF over GST control) with SPI1; 1.09 fold enrichment (6-mer frequency, TF over GST control) in the test with SPIB; 1.05 fold enrichment (6-mer frequency, TF over GST control) with ELK3; 1.07 fold enrichment (6-mer frequency, TF over GST control) in the test with FEV; 1.16 fold enrichment (6-mer frequency, TF over GST control) with ETV5; 1.06 fold enrichment (6-mer frequency, TF over GST control) with SPIC. Moreover, the binding signal with ELF4 is 1.14 fold enrichment (6-mer frequency, TF over GST control); in the test with ETV1 it was 1.15 fold enrichment (6-mer frequency, TF over GST control); with ERF, 1.04 fold enrichment (6-mer frequency, TF over GST control); with ETV3L it was 1.17 fold enrichment (6-mer frequency, TF over GST control); with ETS2, 1.12 fold enrichment (6-mer frequency, TF over GST control); in the test with ELF5, 1.06 fold enrichment (6-mer frequency, TF over GST control). Besides, the binding signal with ETV3 was 1.14 fold enrichment (6-mer frequency, TF over GST control); with ETV6 it was 1.09 fold enrichment (6-mer frequency, TF over GST control).

The record behind these values is paper PMC7862700, “An all-to-all approach to the identification of sequence-specific readers for epigenetic DNA modifications on cytosine”.
